In PubChem BioAssay (NCATS):
Several values for one entry are separate records, joined by “and”; a condition that tells them apart may be missing. Equal values may be shown once. Results filed as inconclusive are left out. Activity calls are given as the source filed them. Unless noted, calls follow the shape of the dose curve; as a rule, active = well fitted curve in the direction sought with a large enough effect; inconclusive = small, poorly fitted or top-dose-only effect, or another doubt; inactive = no such curve, though single readings can be large; an effect the other way counts as inactive or inconclusive.

Key:
[1] = target: Alpha-galactosidase A (Homo sapiens) (UniProt P06280); experiment: Counterscreen for Glucocerebrosidase Inhibitors: qHTS Assay for Human alpha-Galactosidase at pH 4.5 (AID 992); also: 0% is about no effect
Sequence of Alpha-galactosidase A (Homo sapiens) (P06280 whole entry, looked up): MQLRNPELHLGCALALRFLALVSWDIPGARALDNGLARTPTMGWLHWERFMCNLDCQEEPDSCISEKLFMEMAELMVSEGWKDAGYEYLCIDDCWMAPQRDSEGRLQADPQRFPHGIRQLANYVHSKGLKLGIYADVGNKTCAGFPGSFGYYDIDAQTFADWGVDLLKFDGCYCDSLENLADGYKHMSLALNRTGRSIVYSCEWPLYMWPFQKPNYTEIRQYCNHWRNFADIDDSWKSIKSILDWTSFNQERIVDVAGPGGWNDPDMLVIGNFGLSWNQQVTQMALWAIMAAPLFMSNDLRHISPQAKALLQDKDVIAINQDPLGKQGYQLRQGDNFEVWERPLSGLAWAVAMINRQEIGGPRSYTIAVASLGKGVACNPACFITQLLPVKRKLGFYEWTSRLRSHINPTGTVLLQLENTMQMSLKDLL
Method in brief: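 Read-out is 4-methylumbelliferone fluorescence (365 nm excitation, 440 nm emission) after a pH 10 NaOH/glycine stop. Reactions held 2 nM enzyme and 80 uM substrate at pH 4.5 for 20 min at room temperature.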

[2] = target: alpha-glucosidase (Oryza sativa, rice) (UniProt Q653V4); experiment: Counterscreen for Glucocerebrosidase Inhibitors: qHTS Assay for Rice alpha-Glucosidase at pH 5.0 (AID 997);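 also: 0% = full activity with enzyme and -100% = basal without enzyme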
Method in brief: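 Rice alpha-glucosidase (4 nM final) with 400 uM 4-methylumbelliferyl-alpha-D-glucopyranoside in citrate buffer pH 5.0, 20 min at room temperature, stopped at pH 10; fluorescence 365/440 nm, compounds 0.7 nM–77 uM, AC50 from Hill fits.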

[3] = Validation of Assay for Modulators of Lamin A Splicing (AID 1459; active = well fitted curve in the direction sought with a large enough effect in the signal ratio; the % refers to the signal ratio;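 also: cells exposed to compound for two days before reading; 0% is about no effect; ratio rise marks activators and ratio drop marks inhibitors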)
Method in brief: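 S3 HeLa stably expressing lamin A-EGFP splicing minigene and DsRed2, 600 cells/well in Opti-MEM with 2% FBS, treated 48 h at 37C; laser-scanning cytometry gives GFP/RFP total intensity ratio; ancitabine positive control, 0.5% DMSO vehicle.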

[4] = target: DNA repair nuclease/redox regulator APEX1 (Homo sapiens) (UniProt P27695); experiment: qHTS Validation Assay for Inhibitors of the Human Apurinic/apyrimidinic Endonuclease 1 (APE1) (AID 1705;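 also: TAMRA fluorescence gain over two minutes as APE1 cuts a quenched THF abasic duplex; % is scaled to controls: 0 for no effect and ±100 for the full control effect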)
Sequence of DNA repair nuclease/redox regulator APEX1 (Homo sapiens) (P27695 whole entry, looked up): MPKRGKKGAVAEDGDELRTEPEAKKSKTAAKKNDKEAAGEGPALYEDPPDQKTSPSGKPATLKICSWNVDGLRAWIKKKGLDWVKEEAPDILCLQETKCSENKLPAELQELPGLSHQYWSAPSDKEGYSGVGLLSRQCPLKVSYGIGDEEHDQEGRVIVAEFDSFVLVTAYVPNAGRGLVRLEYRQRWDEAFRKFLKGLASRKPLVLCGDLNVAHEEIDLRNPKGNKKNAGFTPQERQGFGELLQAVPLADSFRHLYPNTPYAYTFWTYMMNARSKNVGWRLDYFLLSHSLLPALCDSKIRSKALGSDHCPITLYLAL
Method in brief: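 Fluorogenic double-stranded THF abasic-site substrate (5'-TAMRA/3'-BHQ-2), 50 nM final. Enzyme preincubated with compound 15 min at room temperature, then substrate added. Kinetic fluorescence (ex 525/em 598 nm) read three times at 60 s intervals; activity taken as third-minus-first read difference.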

[5] = Counterscreen for APE1 Inhibitors: Fluorescent Dye Displacement Validation Assay (AID 1707);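 also: plate controls were ThO with dsDNA and no compound for no effect and ThO without dsDNA for full effect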
Method in brief: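 ThO 250 nM + dsDNA 50 nM (THF abasic site, 5'-TAMRA), Tris-HCl pH7.5/50mM NaCl/2 mM MgCl2/0.01% Tween-20; compounds pin-transferred; ex 480/em 540 nm endpoint. Neutral = no compound; no-DNA ThO wells = negative control.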

[6] = target: Endonuclease 4 (Escherichia coli (strain K12)) (UniProt P0A6C1); experiment: Counterscreen for APE1 Inhibitors: qHTS Validation Assay for Inhibitors of Endonuclease IV (AID 1708); also: % is scaled to controls: 0 for no effect and ±100 for the full control effect
Method in brief: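 Concentration-response counterscreen run identically to the APE1 assay: 15 min room-temperature preincubation of 2 nM enzyme with compound, reaction started with 50 nM quenched abasic DNA, progress taken from kinetic fluorescence.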

[7] = qHTS for differential inhibitors of proliferation of Plasmodium falciparum line 7G8 (AID 1815);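 also: parasite growth measured after three days of incubation; plate controls were vehicle wells for no effect and reference inhibitor wells for full effect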
[8] = qHTS Assay for Lipid Storage Modulators (AID 1519; calls by dose curve; as to activity change, negative = inhibition: % is scaled to controls: 0 for no effect and ±100 for the full control effect); details: Drosophila S3 cells, BODIPY lipid droplet/cell ratio, laser cytometry, cells loaded with oleic acid
Method in brief: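 Cells seeded at 5,000 per well were treated with compounds over a concentration series and loaded with oleic acid (400 uM, as added). Lipid droplet fluorescence (488 nm excitation, 500-530 nm channel) was read by laser-scanning cytometry and normalized to 20 uM Triacsin C.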

[9] = Cell Viability - LYMP2-007 (AID 979);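 also: cells exposed to compound for 24 h before reading; 0% = DMSO only and the negative end = 92 µM tetraoctylammonium bromide; nearly all actives have a fitted effect of over 60% in size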
Method in brief: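 Human lymphoblastoid LYMP2-007 cells (2500/well) preincubated 5 h at 37 C, then treated 24 h at 37 C in complete medium. Viability by CellTiter-Glo ATP luminescence after 30 min at room temperature; AC50 from Hill fits.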

[10] = Cell Viability - LYMP2-008 (AID 980); also: % is scaled to controls: 0 for no effect and ±100 for the full control effect; nearly all actives have a fitted effect of over 60% in size
Method in brief: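 LYMP2-008 lymphoblastoid cells (2500/well) plated 5 h, then treated 24 h at 37 C in complete medium. Viability read as intracellular ATP by CellTiter-Glo luminescence after 30 min at room temperature; AC50 from Hill fits.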

[11] = Cell Viability - LYMP2-010 (AID 981); also: nearly all actives have a fitted effect of over 55% in size; also: potency is read from the fitted curve at half-maximal effect
Method in brief: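 Human lymphoblastoid LYMP2-010 cells (2500/well) treated 24 h at 37 C in complete medium; viability read as intracellular ATP by CellTiter-Glo luminescence. AC50 from Hill fits of concentration-response data; tetraoctylammonium bromide positive control.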

[12] = Cell Viability - LYMP2-012 (AID 982);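 also: cellular ATP by luciferase luminescence where a drop means cytotoxicity; cells exposed to compound for one day before reading; nearly all actives have a fitted effect of over 55% in size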; also: potency is read from the fitted curve at half-maximal effect
[13] = Cell Viability - LYMP2-014 (AID 983);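 also: plate controls were DMSO only for no effect and 92 µM tetraoctylammonium bromide for full effect; nearly all actives have a fitted effect of over 50% in size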
Method in brief: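 LYMP2-014 human lymphoblastoid cells, 2500/well, treated 24 h at 37 C in complete medium; viability by CellTiter-Glo ATP luminescence after 30 min at room temperature. AC50 from Hill fits of qHTS concentration-response; tetraoctylammonium bromide positive control.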

[14] = Cell Viability - LYMP2-016 (AID 984); also: % is scaled to controls: 0 for no effect and ±100 for the full control effect; nearly all actives have a fitted effect of over 55% in size
Method in brief: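 Human lymphoblastoid LYMP2-016 cells, 2500 per well, treated with compounds for 24 h at 37 C. Viability read as intracellular ATP by CellTiter-Glo luminescence after 30 min at room temperature; AC50 from Hill fits of concentration-response.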

[15] = Cell Viability - LYMP2-020 (AID 986);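 also: plate controls were DMSO only for no effect and tetraoctylammonium bromide at 92 µM for full effect; nearly all actives have a fitted effect of over 55% in size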
Method in brief: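 Human lymphoblastoid LYMP2-020 cells (2500/well) preincubated 5 h at 37 C, then treated 24 h at 37 C. Viability measured as intracellular ATP by CellTiter-Glo luminescence after 30 min at room temperature; AC50 from Hill fits.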

[16] = Cell Viability - LYMP2-022 (AID 987); also: nearly all actives have a fitted effect of over 55% in size; also: potency is read from the fitted curve at half-maximal effect
Method in brief: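 LYMP2-022 lymphoblastoid cells (2500/well, complete medium) were treated with compounds for 24 hours at 37 C; intracellular ATP was then read by CellTiter-Glo luminescence after 30 min at room temperature. AC50 values were derived from Hill-equation fits.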

[17] = Cell Viability - LYMP2-024 (AID 988); also: nearly all actives have a fitted effect of over 60% in size; also: potency is read from the fitted curve at half-maximal effect
Method in brief: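 Human lymphoblastoid LYMP2-024 cells (2500/well) rested 5 hr, then treated with compound for 24 hr at 37 C in complete medium. Viability was measured as intracellular ATP by CellTiter-Glo luminescence. AC50 values came from Hill-equation fits.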

[18] = Cell Viability - LYMP2-026 (AID 989); also: % is scaled to controls: 0 for no effect and ±100 for the full control effect; nearly all actives have a fitted effect of over 50% in size
Method in brief: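 Human lymphoblastoid LYMP2-026 cells, 2500/well, exposed to compound 24 h at 37 C in complete medium. Viability as intracellular ATP by CellTiter-Glo luminescence; AC50 from Hill fits of qHTS concentration-response.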

[19] = Cell Viability - LYMP1-002 - Assay at 24 hr (AID 993); also: % is scaled to controls: 0 for no effect and ±100 for the full control effect
Method in brief: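 Human lymphoblastoid LYMP1-002 cells (2500/well) treated 24 h at 37 °C; viability as intracellular ATP by CellTiter-Glo luminescence. Tetraoctylammonium bromide as positive control; AC50 from Hill-equation fits of qHTS concentration-response.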

[20] = Cell Viability - LYMP1-002 - Assay at 40 hr (AID 994);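 also: 0% = DMSO only and full inhibition = 92 µM tetraoctylammonium bromide; nearly all actives have a fitted effect of over 60% in size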
Method in brief: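 LYMP1-002 human lymphoblastoid cells (2500/well, complete medium) were treated with compounds for 40 hr at 37 C. Intracellular ATP was measured by CellTiter-Glo luminescence, and AC50 values came from Hill-equation fits of concentration-response data; tetraoctylammonium bromide was the positive control.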

[21] = measured here: cell count channel max response
[22] = measured here: lipid channel max response

O=C1NC(c2cccc([N+](=O)[O-])c2)=CCN1c1ccccc1O
inactive: outcome [1] | outcome [2] | outcome [3] | outcome [4] | outcome [5] | outcome [6] | Potency [7]

O=C(CCCCC(=O)Nc1c(I)cc(I)c(C(=O)O)c1I)Nc1c(I)cc(I)c(C(=O)O)c1I
-3.67%: max response [8, 21]
-4.34%: max response [8, 22]
inactive: activity change, negative = inhibition ([8]; at 25.7 µM (top of the series)) -0.504%

NC(N)=NCCCCN=C(N)N
inactive: outcome [1] | outcome [2] | outcome [3] | activity change, negative = inhibition ([8]; at 25.7 µM (top of the series)) -0.421% | activity change, negative = inhibition ([8]; at 57.5 µM (top of the series)) -1.91% and 4.1% and 0.28% | outcome [4] | outcome [5] | outcome [6] | Potency [7]

C[N+](C)(C)CCO
inactive: outcome [1] | outcome [2] | outcome [3] | outcome [4] | outcome [5] | Potency [7]

CCN(CC)CCOc1ccc(/C(=C(\Cl)c2ccccc2)c2ccccc2)cc1
11.5%: max response [8, 22]
9.36%: max response [8, 21]
inactive: activity change, negative = inhibition ([8]; at 57.5 µM (top of the series)) -1.21%

Cn1cnc2c(NCc3ccccc3)nc(NCCO)nc21
-34.4%: max response [8, 21]
inactive: outcome [1] | outcome [2] | outcome [3] | activity change, negative = inhibition ([8]; at 57.5 µM (top of the series)) -0.56% | outcome [4] | outcome [5] | outcome [6] | Potency [7]
-34.7%: max response [8, 22]

Brc1ccccc1-c1ccccc1
inactive: Potency [9] | Potency [10] | Potency [11] | Potency [12] | Potency [13] | Potency [14] | Potency [15] | Potency [16] | Potency [17] | Potency [18] | Potency [19] | Potency [20]

CC(C)(c1ccc(O)cc1)c1ccc(O)cc1
inactive: Potency [9] | Potency [10] | Potency [11] | Potency [12] | Potency [13] | Potency [14] | Potency [15] | Potency [16] | Potency [17] | Potency [18] | Potency [19] | Potency [20]

O=C(Oc1ccccc1)c1ccccc1O
inactive: Potency [9] | Potency [10] | Potency [11] | Potency [12] | Potency [13] | Potency [14] | Potency [15] | Potency [16] | Potency [17] | Potency [18] | Potency [19] | Potency [20]

CC(=O)OC/C=C(C)/C=C/C=C(C)/C=C/C1=C(C)CCCC1(C)C
active: Potency [11] 50.1 µM | Potency [12] 50.1 µM | Potency [16] 50.1 µM | Potency [17] 39.8 µM
inactive: Potency [19] | Potency [20]

Cc1cc(C(C)(C)C)c(O)c(C(C)(C)C)c1
4.25%: max response [8, 21]
10.5%: max response [8, 22]
inactive: Potency [9] | Potency [10] | Potency [11] | Potency [12] | Potency [13] | Potency [14] | Potency [15] | Potency [16] | Potency [17] | Potency [18] | Potency [19] | Potency [20] | activity change, negative = inhibition ([8]; at 57.5 µM (top of the series)) 4.82%
